# Screening data from PubChem.
# ST2 inh: inhibitors of human ST2 (IL1RL1) binding to IL-33 | Q01638 | AlphaLISA ST2-Fc/biotin-IL-33 interaction, 1 h | inhibition, % for hits at 17 µM | 2.3% of 78,000 active; in the data active means inhibition above about 30%
# The depositor's hits bear a star; i = inactive. Many of the other results were omitted from the sample, so hits are more common in it than they were.
SMILES,ST2 inh
Cc1cccc(-n2c(-c3cccnc3)nc3ccccc3c2=O)c1,46%*
COCCNC(=S)NC[C@H]1C[C@@H]2CCN1C[C@@H]2CN1CCC[C@@H]1COC,i
COCCNC(=S)NC[C@H]1C[C@@H]2CCN1C[C@@H]2CN1CCN(c2ncccn2)CC1,i
COc1cc2c(cc1O)C1(C)CCC(O)C(C)(C)C1CC2=O (stereo unspecified),37%*
COc1cccc(CC(C)NCc2csc(C)n2)c1 (stereo unspecified),i
COc1ccccc1N1CCN(Cc2ccc(F)cc2)CC1,i
O=c1c2ccccc2nc(-c2ccccc2)n1-c1ccccc1,i
CCN(CC)C[C@H]1CN2CC[C@H]1C[C@@H]2CNC(=O)c1ccco1,i
COc1ccc(S(=O)(=O)NC[C@H]2C[C@@H]3CCN2C[C@@H]3CN2CCSCC2)cc1,i
Cc1c(CCN)c2ccccc2n1-c1ccccc1,37%*
O=C(c1ccncc1)N1C[C@@H]2C[C@H](C1)c1ccc(-c3cncnc3)c(=O)n1C2,i
Cc1cccc(-n2c(/C=C3\C(=O)Nc4ccccc43)nc3ccccc3c2=O)c1,i
COc1cccc(CC(C)NCc2nn(C)c3ccc(C)cc23)c1 (stereo unspecified),i
COc1ccc(-c2cc([C@H]3CN4CC[C@H]3C[C@@H]4CNC(=S)Nc3ccc(F)cc3)n(C)n2)cc1OC,i
COc1ccc(-c2ccc3n(c2=O)C[C@H]2C[C@@H]3CN(C(=O)c3ccc(C#N)cc3)C2)cc1,i
S=C(NC[C@H]1C[C@@H]2CCN1C[C@@H]2CN1CCSCC1)Nc1ccccc1,i
COCC(=O)NC[C@H]1C[C@@H]2CCN1C[C@@H]2CN1CCN(c2ccccc2OC)CC1,i
Cc1ccnc(-n2c(C)nc3ccccc3c2=O)c1,i
O=C(O)C1Nc2c(F)cccc2C2C(Cl)C(Sc3ccccc3[N+](=O)[O-])CC12 (stereo unspecified),34%*
CN(Cc1ccccc1)Cc1cn(C[C@H]2CC3CCN2C[C@@H]3C(=O)Nc2nccs2)nn1 (stereo partly specified),i
COCCN(Cc1cccs1)C(=O)c1nn(C)c2ccccc12,i
Cn1cc(C=C2C(=O)NC(=O)NC2=O)c2ccccc21,35%*
